Test results taken from the supplement of paper PMC3545927.
This is one part of the list. How many sequences the whole screen found active is unknown.

Biological target: furin, P09958
Experiment: furin cleavage Z-score vs untreated control; higher = more cleavage, active = 3.5 or more, inactive = 1 or less, 8 variable residues between constant flanks
How it was run: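 Read counts from sequencing released DNA gave abundance for each bead-bound 8-mer peptide–cDNA fusion cut by purified furin over 7.5, 15 or 30 min. The cleavage Z-score compares log counts with furin-free reactions after lowess adjustment and median absolute deviation scaling.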
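Also: purified furin at 1:10 enzyme:substrate in 50 mM HEPES pH 7.5.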

furin, P09958, sequence (P09958 whole entry): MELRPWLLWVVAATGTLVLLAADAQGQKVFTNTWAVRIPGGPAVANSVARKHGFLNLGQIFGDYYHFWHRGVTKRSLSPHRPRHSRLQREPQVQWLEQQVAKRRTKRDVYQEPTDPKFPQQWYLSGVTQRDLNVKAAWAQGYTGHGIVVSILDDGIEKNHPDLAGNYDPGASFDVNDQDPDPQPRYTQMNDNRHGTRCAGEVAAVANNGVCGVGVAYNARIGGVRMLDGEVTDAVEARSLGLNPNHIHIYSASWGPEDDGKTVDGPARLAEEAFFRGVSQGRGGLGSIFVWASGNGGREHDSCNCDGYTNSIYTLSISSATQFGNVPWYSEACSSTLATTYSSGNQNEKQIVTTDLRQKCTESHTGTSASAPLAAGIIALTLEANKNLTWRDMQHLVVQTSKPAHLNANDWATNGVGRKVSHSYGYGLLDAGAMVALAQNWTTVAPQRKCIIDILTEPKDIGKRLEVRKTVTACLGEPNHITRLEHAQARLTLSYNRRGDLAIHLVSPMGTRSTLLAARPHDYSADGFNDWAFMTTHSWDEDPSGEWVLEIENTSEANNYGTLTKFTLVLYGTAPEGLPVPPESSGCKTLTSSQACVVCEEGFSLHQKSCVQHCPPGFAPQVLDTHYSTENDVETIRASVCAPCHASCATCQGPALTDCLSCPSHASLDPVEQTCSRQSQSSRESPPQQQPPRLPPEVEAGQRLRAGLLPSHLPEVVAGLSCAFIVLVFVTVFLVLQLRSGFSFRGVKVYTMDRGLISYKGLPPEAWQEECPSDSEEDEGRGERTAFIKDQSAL

| Sequence | furin cleavage Z-score (7.5 min) | furin cleavage Z-score (15 min) | furin cleavage Z-score (30 min) |
| --- | --- | --- | --- |
| CAMMECSQHLAGNASASA [HC1686] | -0.328 (inactive) | 0.731 (inactive) | 0.7 (inactive) |
| CAEVVTVTWVAGNASASA [HC143] | -0.0202 (inactive) | -1.22 (inactive) | 0.0435 (inactive) |
| CASIEPLDLPAGNASASA [HC1597] | -0.888 (inactive) | 1.4 | -0.00883 (inactive) |
| CARRERSIKSAGNASASA [FS-863] | 3.74 (active) | 6.21 (active) | 7 (active) |
| CAPRRRARSLAGNASASA [FS-2479] | 10.9 (active) | 12.2 (active) | 10.3 (active) |
| CARNFRFLSSAGNASASA [FS-3004] | -0.151 (inactive) | -0.288 (inactive) | -1.62 (inactive) |
| CARRRRARSSAGNASASA [FS-3061] | 9.64 (active) | 8.93 (active) | 6.98 (active) |
| CAAPQGSRSLAGNASASA [HC717] | -0.871 (inactive) | -1.2 (inactive) | 0.343 (inactive) |
| CARRRRSRSSAGNASASA [FS-3263] | 8.31 (active) | 9.52 (active) | 8.33 (active) |
| CARRYRGNDSAGNASASA [FS-3072] | -0.0765 (inactive) | -0.858 (inactive) | -0.417 (inactive) |
| CARRWRSLRPAGNASASA [FS-1924] | -0.388 (inactive) | 2.12 | 2.35 |
| CATTPCEGSWAGNASASA [HC73] | 0.057 (inactive) | 0.658 (inactive) | 0.0884 (inactive) |
| CATGTYVYNHAGNASASA [HC633] | -0.127 (inactive) | -1.41 (inactive) | -0.282 (inactive) |
| CARRARDMSSAGNASASA [FS-1771] | 2.38 | 4.53 (active) | 4.22 (active) |
| CAADGMVSKGAGNASASA [HC668] | 0.272 (inactive) | 0.596 (inactive) | -0.245 (inactive) |
| CAFIGREKRSAGNASASA [FS-1323] | 12 (active) | 10.8 (active) | 9.06 (active) |
| CARQDRSKGTAGNASASA [FS-2225] | 0.0348 (inactive) | -0.0846 (inactive) | -0.182 (inactive) |
| CAGSQWEKRSAGNASASA [FS-1129] | 1.1 | -0.464 (inactive) | -0.295 (inactive) |
| CATLDRSKRNAGNASASA [FS-1494] | 10.9 (active) | 11.2 (active) | 9.22 (active) |
| CADPMLEKRSAGNASASA [FS-1517] | -0.771 (inactive) | -0.469 (inactive) | 0.309 (inactive) |
| CAMLSPEKRSAGNASASA [FS-178] | 0.073 (inactive) | -0.325 (inactive) | 0.835 (inactive) |
| CATLDREKRSAGNASASA [FS-98] | 9.65 (active) | 10.6 (active) | 9.73 (active) |
| CADQEREKRSAGNASASA [FS-1115] | 2.32 | 3.5 (active) | 5.3 (active) |
| CADMMMNWSPAGNASASA [HC321] | -1.68 (inactive) | -0.337 (inactive) | -0.211 (inactive) |

| Sequence | furin cleavage Z-score (7.5 min) | furin cleavage Z-score (15 min) | furin cleavage Z-score (30 min) |
| --- | --- | --- | --- |
| CANRLIAFASAGNASASA [HC1119] | 0.982 (inactive) | 0.0869 (inactive) | 0.661 (inactive) |
| CAPYYKRYISAGNASASA [HC577] | -0.596 (inactive) | 1.03 | 0.43 (inactive) |
| CAEVPCHRCSAGNASASA [HC2400] | -0.164 (inactive) | 1.15 | 0.38 (inactive) |
| CAARHRPRRLAGNASASA [FS-1307] | 8.25 (active) | 10.2 (active) | 9.03 (active) |
| CAAEAAGRRLAGNASASA [HC1252] | -0.023 (inactive) | -0.0869 (inactive) | -1.21 (inactive) |
| CAKRAAVRRLAGNASASA [FS-1134] | -0.242 (inactive) | -0.206 (inactive) | 1.42 |
| CAACIRKRRLAGNASASA [FS-1582] | 8.2 (active) | 8.28 (active) | 8.96 (active) |
| CAGDIRVRRLAGNASASA [FS-423] | 3.94 (active) | 5.14 (active) | 6.57 (active) |
| CANLSRNRRLAGNASASA [FS-697] | 2.54 | 6.24 (active) | 6.91 (active) |
| CAEGHRPRRPAGNASASA [FS-412] | -0.592 (inactive) | -1.65 (inactive) | -2.58 (inactive) |
| CAAWYLKGKWAGNASASA [HC548] | -0.848 (inactive) | -0.178 (inactive) | -0.813 (inactive) |
| CAHSAKSKFGAGNASASA [HC1418] | -0.464 (inactive) | -0.415 (inactive) | -0.702 (inactive) |
| CAVVCCSMSKAGNASASA [HC2094] | -0.242 (inactive) | -0.54 (inactive) | -1.3 (inactive) |
| CAHGAGTRTIAGNASASA [HC702] | 1.09 | 1.35 | -2.29 (inactive) |
| CAALSRPRRLAGNASASA [FS-749] | 2.43 | 5.44 (active) | 2.14 |
| CAEVPCHRPVAGNASASA [HC2410] | 0.723 (inactive) | -0.406 (inactive) | -0.356 (inactive) |
| CARSSRPRRSAGNASASA [FS-1163] | 10.4 (active) | 11 (active) | 6.76 (active) |
| CASSGRSFRSAGNASASA [FS-146] | 0.572 (inactive) | 0.748 (inactive) | 1.78 |
| CASSGRPRRSAGNASASA [FS-507] | 10.4 (active) | 9.27 (active) | 7.66 (active) |
| CARSSRSGSSAGNASASA [FS-3096] | -0.25 (inactive) | -0.36 (inactive) | -1.33 (inactive) |
| CASSGCPERLAGNASASA [HC385] | -0.122 (inactive) | -0.598 (inactive) | 0.353 (inactive) |
| CAKPQRPRRPAGNASASA [FS-1133] | -0.333 (inactive) | 0.223 (inactive) | 1.52 |
| CAVDSRPRRSAGNASASA [FS-887] | 9.24 (active) | 9.17 (active) | 9.61 (active) |
| CARESRPRRQAGNASASA [FS-1395] | 8.96 (active) | 9.39 (active) | 6.91 (active) |
